# Source: PubChem BioAssay (NCATS)
# Results filed as inconclusive are left out. Entries that show only a call come without a potency. Calls of active or inactive are those of the source. Unless noted, calls come from the whole dose curve; as a rule, active = well fitted curve in the direction sought with a large enough effect; inconclusive = small, poorly fitted or top-dose-only effect, or another doubt; inactive = no such curve, though single readings can be large; an effect the other way counts as inactive or inconclusive.
# What was measured:
# [1] = P-glycoprotein substrates identified in KB-8-5-11 adenocarcinoma cell line, qHTS therapeutic library screen (AID 1346987); note: nearly all actives have a fitted effect of over 65% in size; note: potency is the fitted concentration of half-maximal effect
# Method in brief: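 Human cervical adenocarcinoma KB-8-5-11 cells, selected in colchicine to over-express P-gp and assayed without it, were exposed for 72 h to titrated compounds. An ATP-based luminescent viability signal gave AC50.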
# [2] = molecular target: Catechol O-methyltransferase (Homo sapiens) (UniProt P21964); assay: Confirmatory Screen for Target Class Profiling of Small Molecule Inhibitors of Methyltransferases (AID 1745852; calls by dose curve); details: MTase-Glo luminescence, SAH detection, recombinant enzyme; measured here: COMT max response; stronger effect = lower value
# Sequence of Catechol O-methyltransferase (Homo sapiens) (P21964 whole entry, looked up): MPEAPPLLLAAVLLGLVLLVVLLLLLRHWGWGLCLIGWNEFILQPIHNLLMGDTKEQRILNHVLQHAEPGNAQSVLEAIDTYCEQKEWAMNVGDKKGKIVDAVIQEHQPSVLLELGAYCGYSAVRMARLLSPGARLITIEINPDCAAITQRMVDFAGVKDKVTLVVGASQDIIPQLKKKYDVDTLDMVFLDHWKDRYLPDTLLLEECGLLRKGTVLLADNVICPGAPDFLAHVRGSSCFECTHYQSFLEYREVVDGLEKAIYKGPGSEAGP
# [3] = molecular target: Guanidinoacetate N-methyltransferase (Homo sapiens) (UniProt Q14353); assay: as above; details: activity change, negative = inhibition: at 57.3 µM (top of the series) unless noted
# [4] = molecular target: Nicotinamide N-methyltransferase (Homo sapiens) (UniProt P40261); assay: as above; details: MTase-Glo luminescence, SAH detection, recombinant enzyme; measured here: NNMT max response; stronger effect = lower value
# Sequence of Nicotinamide N-methyltransferase (Homo sapiens) (P40261 whole entry, looked up): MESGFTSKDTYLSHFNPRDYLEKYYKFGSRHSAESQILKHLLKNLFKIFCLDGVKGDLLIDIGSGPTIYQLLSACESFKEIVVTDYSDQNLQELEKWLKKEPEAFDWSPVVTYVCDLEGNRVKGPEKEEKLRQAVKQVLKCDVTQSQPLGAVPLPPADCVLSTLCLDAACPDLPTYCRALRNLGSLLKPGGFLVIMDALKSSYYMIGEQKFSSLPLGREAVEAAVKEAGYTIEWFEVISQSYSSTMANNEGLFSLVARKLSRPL
# [5] = molecular target: Phenylethanolamine N-methyltransferase (Homo sapiens) (UniProt P11086); assay: as above; details: MTase-Glo luminescence, SAH detection, recombinant enzyme; measured here: PNMT max response; stronger effect = lower value
# Sequence of Phenylethanolamine N-methyltransferase (Homo sapiens) (P11086 whole entry, looked up): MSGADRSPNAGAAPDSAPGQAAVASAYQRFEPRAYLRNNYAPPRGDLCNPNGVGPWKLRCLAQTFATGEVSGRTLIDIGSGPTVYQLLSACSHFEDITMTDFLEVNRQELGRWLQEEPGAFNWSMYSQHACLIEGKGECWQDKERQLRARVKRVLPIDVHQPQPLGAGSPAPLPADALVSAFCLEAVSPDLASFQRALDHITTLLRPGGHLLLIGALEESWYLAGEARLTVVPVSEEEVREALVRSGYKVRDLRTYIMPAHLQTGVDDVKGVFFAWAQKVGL
# [6] = molecular target: Glutathione peroxidase 1 (Homo sapiens) (UniProt P07203); assay: Primary qHTS Assay for Inhibitors of Recombinant Selenoprotein Glutathione Peroxidase 1 (GPX1) (AID 1845191); note: nearly all actives have a fitted effect of over 65% in size
# Sequence of Glutathione peroxidase 1 (Homo sapiens) (P07203 whole entry, looked up): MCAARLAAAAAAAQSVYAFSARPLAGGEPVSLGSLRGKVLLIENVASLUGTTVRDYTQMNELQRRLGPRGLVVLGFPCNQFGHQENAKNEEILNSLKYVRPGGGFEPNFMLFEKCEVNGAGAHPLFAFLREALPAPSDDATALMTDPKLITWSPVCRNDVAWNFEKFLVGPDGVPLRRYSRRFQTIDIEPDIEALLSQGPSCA
# Method in brief: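 GPX1 10 nM, GR 100 nM, GSH 1 mM, NADPH 0.5 mM, CHP 0.5 mM (final). 30-min cpd preincubation, RT. Ex340/Em450 read t=0, t=15 min.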
# [7] = molecular target: Phospholipid hydroperoxide glutathione peroxidase GPX4 (Homo sapiens) (UniProt P36969); assay: Primary qHTS Assay for Inhibitors of Recombinant Selenoprotein Glutathione Peroxidase 4 (GPX4) (AID 1845192); details: outcome: dose series up to 50 µM unless noted; note: potency is the fitted concentration of half-maximal effect; nearly all actives have a fitted effect of over 65% in size
# Sequence of Phospholipid hydroperoxide glutathione peroxidase GPX4 (Homo sapiens) (P36969 whole entry, looked up): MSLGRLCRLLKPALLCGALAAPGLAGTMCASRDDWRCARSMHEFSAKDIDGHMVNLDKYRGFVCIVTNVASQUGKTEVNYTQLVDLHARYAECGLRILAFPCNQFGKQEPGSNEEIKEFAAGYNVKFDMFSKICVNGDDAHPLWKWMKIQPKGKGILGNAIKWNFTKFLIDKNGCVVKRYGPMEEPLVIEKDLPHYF
# Method in brief: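 qHTS, GR-coupled: GPX4 200 nM + cpd 30 min RT → GSH 1 mM, NADPH 0.5 mM, GR 100 nM → CHP 0.5 mM start; fluor 340/450 at t0 and t15 min; no-enzyme wells as control.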
# [8] = Primary qHTS for inhibitors of nuclear receptor binding SET domain protein 2 (NSD2) in an isogenic RCH-ACV NSD2 p.E1099K mutant (9B) (AID 1645876); note: nearly all actives have a fitted effect of over 70% in size; note: potency is the fitted concentration of half-maximal effect
# [9] = Primary qHTS for inhibitors of nuclear receptor binding SET domain protein 2 (NSD2) in an RCH-ACV wild type WT cells (2C) (AID 1645877); note: nearly all actives have a fitted effect of over 70% in size; note: potency is the fitted concentration of half-maximal effect
# [10] = molecular target: Calcium and integrin-binding protein 1 (Homo sapiens) (UniProt Q99828); assay: Primary qHTS for Identification of Calcium Integrin Binding Protein 1 (CIB1) Competitor (AID 1508620);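 note: GST tagged CIB1 binding a fluorescein labelled alphaIIb integrin peptide tracer; top concentration of the series differs between compounds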
# Sequence of Calcium and integrin-binding protein 1 (Homo sapiens) (Q99828 whole entry, looked up): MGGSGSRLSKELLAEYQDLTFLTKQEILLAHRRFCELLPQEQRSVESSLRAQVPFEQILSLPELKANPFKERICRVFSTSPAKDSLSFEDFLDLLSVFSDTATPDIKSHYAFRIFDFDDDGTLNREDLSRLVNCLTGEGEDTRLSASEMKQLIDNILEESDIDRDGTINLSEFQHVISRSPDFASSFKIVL
# Method in brief: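 Fluorescence polarization competition: CIB1-GST (1 uM final) preincubated with compound 15 min at room temperature, then FITC-labeled alphaIIb peptide (100 nM final) added for another 15 min. Polarization read at Ex 480/Em 540.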
compound,measurement,setting,value
O=C1NC(=O)/C(=C\c2ccc3c(c2)OC(F)(F)O3)S1,Potency,[1],inactive
same,activity,[2],-3.87%
same,"activity change, negative = inhibition",[3],-2.97%
same,activity,[4],-7.77%
same,activity,[5],-2.73%
COc1c(-c2ccc3cc(NS(C)(=O)=O)ccc3c2)cc(-n2ccc(=O)[nH]c2=O)cc1C(C)(C)C,Potency,[1],inactive
same,Potency,[6],inactive
same,Potency,[7],3.98 µM (active)
C=CCN(/C=C1\C(=O)OC(COC)C2(C)C1=C(O)C(=O)C1=C2C(OC(C)=O)CC2(C)C(=O)CCC12)CC=C (stereo unspecified),Potency,[1],inactive
same,Potency,[8],9.2 µM (active)
same,Potency,[9],11.6 µM (active)
CC(C)n1nc(Cc2cccc3ccccc23)c2c(N)ncnc21,Potency,[1],18.4 µM (active)
same,outcome,[10],inactive
same,activity,[2],-11.5%
same,"activity change, negative = inhibition",[3],-6.43%
same,activity,[4],-28.9%
same,activity,[5],-57.3%
same,Potency,[6],inactive
O=C1CCCC2=C1C1(CCSCC1)N=C(Nc1nc3ccccc3o1)N2,Potency,[1],inactive
same,outcome,[10],inactive
same,Potency,[8],inactive
same,Potency,[9],inactive
same,Potency,[6],inactive
Cc1ccc(NS(=O)(=O)c2cc3c(cc2N[C@@H](C)CO)NC(=O)CC3)cc1Cl,Potency,[1],inactive
same,outcome,[10],inactive
same,Potency,[6],inactive
